Data on 40 sequences can be found in the supplement of paper PMC10338343.

± gives the standard deviation.

In the assay the test system is EfPiwi piRISC loaded with L1MC piRNA (26 nt). Nature of the assay: pre-steady-state target cleavage rate (min^-1); auxiliary factor: 500 nM Ephydatia muelleri Gtsf1; guide: L1MC piRNA 5'p-UAACUAAAUACUAUGCAAGCUGUAGG; MIWI and MILI are mouse PIWI proteins and EfPiwi is from a freshwater sponge; tags in brackets are library labels; higher = faster piRNA-guided slicing of the target. Put shortly:
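Three pooled Cleave-'n-Seq trials supplied the data, with k3 capped at 0.0001 min^-1. In each, […] transcribed, DNA-blocked target RNA library and 1 nM active affinity-purified piRISC with one synthetic guide reacted in HEPES–potassium acetate buffer at 33 °C for 0–8 or 0–960 min, with or without 500 nM GTSF1 partner protein. Uncleaved targets were sequenced and normalised to depth and to weakly complementary targets. A burst-and-steady-state fit provided the pre-steady-state cleavage rate.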
Regarding UCCUGGUACAGCUUCCAUAGUAUUUAGUUA, the “pre-steady-state target cleavage rate” value is 0.00258 ± 0.0017.
In the case of UCCUGCUACAGCUUGCAUAGUAUUUAGUGUA, the “pre-steady-state target cleavage rate” value was determined as 0.00597 ± 0.0021.
Under UCCUCCUACAGCUUGCAUAGUAAUUUGUUA stands 0.00652 ± 0.0028; under UCCUGGAUCUGCUUGGAUAGUAUUUAGUUA, 0.0089 ± 0.0032; under UCCUGCUACAGCUUGCAUCGUAUUUAGUUA, 0.0091 ± 0.0022.
Under UCCUGGAUGUCGAACGUAUGUAUUUUAGUUA stands < 0.0001; under UCCUGGAUCAGCUUGCAAAGUAUUUAGUAA, 0.00607 ± 0.0027.
Consider UCCUGGAUGUCGAACGUUAGUAUUAAGUAA, for which the “pre-steady-state target cleavage rate” value is < 0.0001.
Next, UCCUGCUACAGGUUGCAUAGUAUUUUGUUA: 0.0057 ± 0.0026.
For UCCUGGAUGUCGUUGGUAAGUAUUUAGUUA, the “pre-steady-state target cleavage rate” value was < 0.0001.
Under UCCUGGAUGUCGAUGCAAAGUAUUUUGUUA stands < 0.0001; under UCCUGGAUCAGCUUGCAUAGUAUAUAGUUA, 0.0716 ± 0.02; under UCCUGCUACAGCUUCCAUAGUAUUUAGAAA, 0.00349 ± 0.0019.
Next, UCCUGGAUGUCGAACCCUAGUAUUUAGUUA: < 0.0001; UCCUGGAUGAGCUUGCAUAGUAUUUUCUAA: 0.00391 ± 0.0026; UCCUGCUACAGCUUGCAUAGUUAUUAGUAA: 0.00306 ± 0.0017.
Take UCCUGGAUGACCAUGCAUAGUAUUUAGUUA: the “pre-steady-state target cleavage rate” value is 0.00488 ± 0.0028.
Consider UCCUCCUACAGCUUGGAUAGUAUUUACAAA, for which the “pre-steady-state target cleavage rate” value is 0.00267 ± 0.0022.
UCCUGCUACAGCUUGCAUAGUAUUUAGUGA: the “pre-steady-state target cleavage rate” value was found to be 0.00567 ± 0.0019.
Under UCCUGCUACAGCUUGCUUAGUAUUUUCAAA stands 0.00321 ± 0.003; under UCCUGGUACAGCCUGCAUAGUAUUUAGUUA, 0.00984 ± 0.0036; under UCCUGGAUGUGCUUGCAUCGUAUUUAGUUA, 0.00598 ± 0.0028.
Next, UCCUGGUAUCAGCUUGCAUAGUAUUUAGUUA: 0.0704 ± 0.018; UCCUCCUACAGCUUGCAUAGUAUUUUAGUUA: 0.0456 ± 0.014; UCCUGGAACAGCUUGCAUAGUACUUAGUUA: 0.0218 ± 0.0069.
With UCCUCCUACAGCUAUGCAUAGUAUUUAGUUA, the “pre-steady-state target cleavage rate” value was found to be 0.0164 ± 0.0055.
UCCUGCUACAGCUUGCAUAGUAAUUAGAUA: the “pre-steady-state target cleavage rate” value came to 0.00345 ± 0.0018.
Under UCCUGCUUCUGCUUGCAUAGUAUUUAGUUA stands 0.0112 ± 0.0038.
As for UCCUGGAUCAGCUUCCAUAGUAUUUAGAAA, the “pre-steady-state target cleavage rate” value is 0.00474 ± 0.0027.
Under UCCUGCUACAGCUUGCAUAGAAUUUAGUAA stands 0.00358 ± 0.0016; under UCCUGGAUGUCGAACCAUCGUAUUUAGUUA, < 0.0001.
Next, UCCUGGAUGUGCUUGCAUAGUAUUUAGCUA: 0.00363 ± 0.0021; UCCUCCUACAGCUUGCAGAGUAUUUAGUUA: 0.0095 ± 0.0025.
Under UCCUGCUAGAGCUUGCAUAGUAUUAAGUUA stands 0.00624 ± 0.0022; under UCCUGGAACAGCUUGCAUAGUCUUUAGUUA, 0.00979 ± 0.0029.
For UCCUGGAUGUCGAACCAUAGUAAUUAGUUA, the “pre-steady-state target cleavage rate” value is < 0.0001.
Under UCCUGGAUGUCGAAGCAUACUAUUUUGUUA stands < 0.0001; under UCCUGGAUCAGGUUGCAUAGAAUUUAGUUA, 0.00305 ± 0.0023; under UCCUCCUACAGCUUGUAUAGUAUUUAGUUA, 0.143 ± 0.033.
Consider UCCUGGUACAGCUUGCAUAGUAUUUAGAUA, for which the “pre-steady-state target cleavage rate” value was determined as 0.00705 ± 0.0034.
